SENP8 block-1: blocks the human protease SENP8; Q96LD8; purified SENP8, Z-RLRGG-aminoluciferin cleavage, luminescence; inhibition, % at 10 µM; actives 1.2% (n = 330,000); in the data active means inhibition above about 50%
HSP90 inh: HSP90 refolding inhibition in rabbit reticulocyte lysate; luciferase refolding luminescence, 3 h; inhibition, % at 5.6 µM; actives 0.91% (n = 290,000);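 active means inhibition above the screen-wide mean plus 3 SD, computed separately per campaign, cut at about 16% in these data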;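 further: 0% = DMSO wells and 100% = 60 µM geldanamycin wells; inhibitors lower the luminescence because luciferase stays unfolded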
SENP8 block-2: SENP8 (human) protease inhibition; Q96LD8; recombinant SENP8, Nedd8 substrate fluorescence; inhibition, % at 20 µM; actives 0.64% (n = 360,000); in the data active means inhibition mostly above about 40%, no sharp cut-off; inactive means mostly below about 27%
SENP7 block: inhibitors of human SENP7 protease. Q9BQF6. recombinant SENP7, Z-RLRGG-aminoluciferin luminescence, 40 min. inhibition, % at 5 µM. actives 1.5% (n = 330,000);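 active means inhibition above about 50% at the single test dose, limit read from the data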;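 further: plate controls were DMSO with enzyme for no effect and no enzyme buffer wells for full effect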
SENP6 inh: blocks the human protease SENP6. Q9GZR1. Recombinant SENP6 catalytic domain, aminoluciferin luminescence. inhibition, % at 10 µM. actives 1.8% (n = 330,000). AID 2599;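 active means inhibition above about 50% at the single tested dose, limit read from the data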;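 further: plate controls were DMSO wells with enzyme for no effect and DMSO wells lacking enzyme for full effect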
Target sequence (Q9GZR1 628-1112 limits assumed): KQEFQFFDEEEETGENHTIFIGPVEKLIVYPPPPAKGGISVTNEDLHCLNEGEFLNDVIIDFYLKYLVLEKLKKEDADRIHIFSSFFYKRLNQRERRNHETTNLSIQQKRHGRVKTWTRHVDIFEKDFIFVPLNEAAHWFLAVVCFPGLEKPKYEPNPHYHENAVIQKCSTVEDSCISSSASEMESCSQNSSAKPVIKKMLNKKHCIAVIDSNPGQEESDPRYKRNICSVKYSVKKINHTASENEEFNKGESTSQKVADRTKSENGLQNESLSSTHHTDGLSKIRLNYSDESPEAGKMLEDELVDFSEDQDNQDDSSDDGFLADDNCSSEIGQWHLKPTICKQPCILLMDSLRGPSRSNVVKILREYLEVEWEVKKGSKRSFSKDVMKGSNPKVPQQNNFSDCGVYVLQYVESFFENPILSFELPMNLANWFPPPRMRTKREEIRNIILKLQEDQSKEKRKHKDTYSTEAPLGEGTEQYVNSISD
Platelet DG rel: modulates dense granule release in human platelets. AID 1663. actives 0.22% (n = 300,000). inhibition, %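 (compounds screened at 7.5 µM in platelet-rich plasma)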. human platelet-rich plasma, SFLLRN dense granule ATP release, luminescence;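 active means mean replicate score, as percent of positive control, at or above 50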
SENP8 confirm: confirmation of human SENP8 protease inhibitors; shares compounds with SENP7 block; Recombinant SENP8, Z-RLRGG-aminoluciferin luminescence, 60 min; inhibition, % at 12.5 µM; actives 40% (n = 6,200);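 active means mean inhibition across replicates above about 50%, limit read from the data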
SENP6 conf: human SENP6 inhibition, confirmed; shares compounds with SENP7 block; recombinant SENP6, Z-RLRGG-aminoluciferin luminescence; inhibition, % at 12.5 µM; actives 58% (n = 6,200); AID 488915
SENP7 confirm: human SENP7 inhibition, confirmed. shares compounds with SENP7 block. recombinant SENP7, Z-RLRGG-aminoluciferin luminescence, 40 min. actives 69% (n = 6,200). AID 488917. inhibition, % at 12.5 µM
Casp3 SENP sel: selectivity test for SENP inhibitors: human caspase-3 inhibition | shares compounds with SENP7 block | AID 488918 | inhibition, % at 12.5 µM | purified caspase-3, Z-DEVD-aminoluciferin luminescence, 60 min | actives 60% (n = 6,200);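 active means mean inhibition above about 50%, limit read from the data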;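 further: plate controls were enzyme with DMSO for no effect and wells without caspase-3 for full effect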
SENP luc ctr: luminescence interference (SENP counter-screen) | inhibition, % at 12.5 µM | Pre-incubated SENP8/Z-RLRGG-aminoluciferin, luciferase luminescence interference | shares compounds with SENP7 block | AID 488919 | actives 39% (n = 6,200);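 active means mean inhibition above about 50% when retested at one dose, limit read from the data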;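 further: plate controls were DMSO wells with completed reaction for no effect and substrate without enzyme for full effect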
Active calls of the source: *; i = inactive; . = not tested or not shown. Sampled rows, rich in hits. Any-hit rate of the full collection: about 2.8%.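 How the source made its calls, unless noted: active means mean inhibition above about 50% in the one-dose retest (limit read from the data); inactive means the rest.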

SMILES	SENP8 block-1	HSP90 inh	SENP8 block-2	SENP7 block	SENP6 inh	Platelet DG rel	SENP8 confirm	SENP6 conf	SENP7 confirm	Casp3 SENP sel	SENP luc ctr
COc1ccc(/C(N)=N/OC(=O)CSc2ccccc2)cc1	42	4	13	63*	77*	-2	57*	65*	87*	.	41
COc1cc(C(=O)Nc2sc3c(c2C#N)CCN(C(C)=O)C3)cc(OC)c1OC	11	1	-388	11	18	-19	.	.	.	.	.
COC(=O)c1c[nH]n2c(=O)c(Cl)c(C)nc12	34	1	-13	54*	64*	3	66*	57*	86*	88*	66*
O=C(CCc1nc2ccccc2s1)NC1CCOC1=O (stereo not given)	2	2	12	1	61*	-4	9	6	-8	2	0
Cc1ccc(-c2csc(NC(=O)COC(=O)c3cccc(S(=O)(=O)N4CCOCC4)c3)n2)cc1	0	-10	.	36	51*	4	52*	51*	83*	70*	53*
Cc1ccc(Cl)cc1NC(=O)c1ocnc1C	-7	-1	12	8	-3	-2	.	.	.	.	.
COc1ccccc1CC(=O)Nc1ccc(S(=O)(=O)N(C)C2CCN(C)CC2)cc1	-3	.	20	1	7	.	.	.	.	.	.
Cc1ccsc1CN(C)CC(=O)N(C)CC(=O)Nc1c(Cl)cccc1Cl	.	.	24	.	.	.	.	.	.	.	.
N/C(=N\OC(=O)c1ccc2c(c1)OCO2)c1ccc([N+](=O)[O-])cc1	8	-3	19	2	-23	13	.	.	.	.	.
CC(=O)Oc1ccc(C2=Cc3ccc(OC(C)=O)cc3OC2C)cc1 (stereo not given)	.	.	-269	.	.	.	.	.	.	.	.
Cn1cccc1C(=O)C(=O)Nc1ccc(Cl)cc1	86*	8	23	95*	90*	14	93*	93*	100*	90*	57*
O=C(Nc1nnc(SCc2ccccc2)s1)c1cccs1	69*	-1	-197	53*	86*	5	-4	25	36	30	6
COc1ccccc1N1CCN(/N=C/c2ccc(O)c(O)c2)CC1	-8	-7	.	-5	12	0	.	.	.	.	.
COc1ccc(-c2nnc(SCC(=O)c3cccs3)o2)cc1	27	-2	15	56*	24	4	16	36	83*	55*	10
Cc1ccccc1-c1nnc(SCc2ccccc2F)o1	12	0	-10	31	57*	8	18	45	73*	36	18
Cc1ccc(C(=O)Nc2nc3ccccc3s2)s1	73*	16	-113	85*	91*	1	57*	83*	97*	76*	49
Cc1ccc(N/C=C/C(=O)c2ccco2)c(O)c1	47	3	-72	56*	14	0	55*	53*	84*	62*	5
COc1ccc(-n2c(C)c(C(C)=O)c(C(C)=O)c2C)cc1	3	-4	20	-8	20	3	.	.	.	.	.
CC(Nc1c[nH]c(=O)[nH]c1=O)c1ccccc1 (stereo not given)	1	-4	3	-5	0	-5	.	.	.	.	.
O=c1c2ccccc2nc(-c2ccc(Br)cc2)n1Cc1ccccc1	-8	2	-2	8	1	8	.	.	.	.	.
COc1ccc(/C=C2\SC(=S)N(CCCC(=O)N3CCOCC3)C2=O)cc1	69*	5	16	72*	82*	6	83*	76*	91*	63*	60*
COc1cccc(C(=O)OCC(=O)c2ccc(Br)s2)c1	25	1	4	40	54*	-1	53*	49	78*	36	21

Source: PubChem BioAssay
